Assay results from PubChem BioAssay AID720593 (Broad Institute, 2013).
Results with a measured potency or affinity are listed apart. Calls of active or inactive are those of the source.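 Rule for the calls: active = falling viability curve whose half-maximal potency lies within twice the top valid tested dose; inconclusive = flat curve with moderate signal loss, or unreliable curve fit; inactive = the rest.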

Test: ATP-based viability loss in HeLa cells – cell-based, CellTiter-Glo luminescence, dry powder, set 2, cytotoxicity control, dose response (AID 720593)
Conditions: 72 h; series mostly up to 26 µM

Compound	outcome
Cc1nnc(NC(=O)c2ccc(S(=O)(=O)N3CCCCC3)cc2)o1	inactive
CC(C)Cc1nnc(NC(=O)c2cccc(S(=O)(=O)N3CCOCC3)c2)s1	inactive
Cc1ccc(S(=O)(=O)CCc2nnc(NC(=O)c3ccccc3)s2)cc1	inactive
CC1CCN(S(=O)(=O)c2ccc(C(=O)Nc3nnc(-c4cccs4)o3)cc2)CC1	inactive
CC1CCN(S(=O)(=O)c2ccc(C(=O)Nc3nnc(-c4ccco4)o3)cc2)CC1	inactive
CC1CCN(S(=O)(=O)c2ccc(C(=O)Nc3nnc(-c4ccno4)o3)cc2)CC1	inactive
CC1CCN(S(=O)(=O)c2ccc(C(=O)Nc3nnc(-c4ccccn4)o3)cc2)CC1	inactive
Cc1ccc(C(=O)Nc2nc(-c3ccccn3)cs2)cc1S(=O)(=O)N1CCOCC1	inactive
CC1CCCN(S(=O)(=O)c2ccc(C(=O)Nc3nnc(C4=COCCO4)o3)cc2)C1 (centres undefined)	inactive
CC1CCN(S(=O)(=O)c2ccc(C(=O)Nc3nnc(-c4ccccc4)o3)cc2)CC1	inactive
O=C(Nc1nnc(C2=COCCO2)o1)c1ccc(S(=O)(=O)N2CCCCC2)cc1	inactive
O=C(Nc1nc(-c2ccncc2)cs1)c1ccco1	inactive
O=C(CSc1ccc(-c2ccccn2)nn1)NC1CCCCC1	inactive
Cc1ccc(C(=O)Nc2nc(-c3ccccc3)cs2)o1	inactive
Cc1cccc(NC(=O)CSc2ccc(-c3ccccn3)nn2)c1C	inactive
CC1CCN(S(=O)(=O)c2ccc(C(=O)Nc3nnc(C4CC4)o3)cc2)CC1	inactive
FC(F)(F)c1cc(-c2nn[nH]n2)cc(C(F)(F)F)c1	inactive
CC1CCN(S(=O)(=O)c2ccc(C(=O)Nc3nnc(C4=COCCO4)o3)cc2)CC1	inactive
O=C(CSc1ccc(-c2ccccn2)nn1)Nc1nccs1	inactive
CC1CC(C)CN(S(=O)(=O)c2ccc(C(=O)Nc3nnc(C4=COCCO4)o3)cc2)C1 (centres undefined)	inactive
Cc1c(C(=O)N(C)C)sc2nc(-c3ccccn3)[nH]c(=O)c12	inactive
COC(=O)Cc1cc(=O)n(-c2nc3ccccc3[nH]2)[nH]1	inactive
O=C(CSc1ccc(-c2ccccn2)nn1)N1CCCC1	inactive
COC(=O)c1ccc(NC(=O)CSc2ccc(-c3ccccn3)nn2)cc1	inactive
